Results filed as inconclusive are left out. A number with no mark means an inactive call. Calls follow the shape of the dose curve; as a rule, active = well fitted cell-killing curve with a large enough effect; inconclusive = small, poorly fitted or top-dose-only effect, or effect the other way; inactive = flat fitted curve, though single readings scatter. Where a SMILES comes first, the peptide text is derived from it. Bridges are numbered along the chain shown (N, C = ends). [ ]: non-standard residue; d: D form. hArg = N=C(N)NCCCC[C@H](N)C(=O)O; Mpa = O=C(O)CCS
test system: CAOV3; test: Primary qHTS to identify gynecologic anti-cancer compounds using libraries of approved drugs and bioactive compounds (AID 1345084); details: Gynecologic cancer cell panel viability, ATPlite luminescence, 48 h; series mostly up to 57.5 µM; activity change, negative = cytotoxicity: at the top concentration; also: nearly all actives have a fitted effect of over 55% in size
Source text: National Center for Advancing Translational Sciences [NCATS] Assay Overview: Chemotherapeutic drug responses vary from cancer to cancer and from patient to patient. These variations could be caused by a number of factors including patient genomic background, tumor mutations, tumor heterogeneity, and aspects of drug treatment. Chemotherapeutic drug resistance is also a common issue and can lead to ineffective treatment and patient death. Here we have profiled the cell killing effects of thousands of compounds to characterize the responses in three gynecological cancers, identify cancer-selective compounds, and understand the diversity of responses to these compounds from pan-cancer suppressors to single cell line selective compounds. In this assay, we screened a 7,914 compound drug library that included approved drug and bioactive compounds in six ovarian, three cervical, and […] placental cancer cell lines using the ATPlite assay for cell viability. […] The cervical cancer cell lines included HeLa, Ca Ski, and C-33 A. The placental cancer cell lines included JEG-3. HEK 293T cells were used as the control cell line to determine the selectivity index. ATPlite is a luminescence based assay reliant on the conversion of a luciferase substrate to light in the presence of ATP. As a cytotoxic compound will suppress growth and decrease the number of cells, the concentration of ATP will decrease, and less light signal will be detected in the well.
Assay Protocol Summary: 1,000 cells in 4 uL of media were dispensed into white, solid bottom 1536-well plates using a Multidrop Combi (Thermo Scientific). The Assay plates were incubated for 16 hours at 37 C with 5% CO2 in assay plates, followed by the addition of 23 nL of DMSO or drug dissolved in DMSO. Each compound was assayed in five concentrations (0.092, 0.46, 2.3, 11.5, and 57.5 uM), using the automated Wako 1536 Pin Tool workstation and incubated at 37 C with 5% CO2 48 hours. 4 uL of ATPlite, the ATP monitoring reagent, was then added to the each well of the assay plates using the Multidrop Combi reagent dispenser followed by incubation for 15 minutes at room temperature. The resulting luminescence was measured using the ViewLux plate reader.
% is scaled to controls: 0 for no effect and ±100 for the full control effect.

Compound	activity change, negative = cytotoxicity
CC(=O)N[C@H]1[C@H]([C@H](O)[C@H](O)CO)OC(C(=O)O)=C[C@@H]1N=C(N)N	15.9%
OCCN1C[C@H](O)[C@@H](O)[C@H](O)[C@H]1CO	-0.298%
O=C(O)CCCc1ccccc1	26.5%
CCCCCC(N)=O	10.8%
O=C(OOC(=O)c1ccccc1)c1ccccc1	8.62%
NC(=O)[C@@H]1CSSCCC(=O)N[C@@H](CCCCN=C(N)N)C(=O)NCC(=O)N[C@@H](CC(=O)O)C(=O)N[C@@H](Cc2c[nH]c3ccccc23)C(=O)N2CCC[C@H]2C(=O)N1 ([Mpa][hArg]GDWPC-NH2; disulfide 1-7)	-4.04%
C1CCN2C[C@@H]3C[C@@H](CN4CCCC[C@@H]34)[C@H]2C1	18.2%
O=C(NCC(O)CO)c1c(I)c(C(=O)NCC(O)CO)c(I)c(N(CCO)C(=O)CO)c1I (stereo not given)	23.4%
O=C(O)CCC(=O)O	0.249%
C[N+]1(C)CCCC(OC(=O)C(O)(c2ccccc2)c2ccccc2)C1 (stereo not given)	5.96%
CCOC(=O)[C@H](CCc1ccccc1)N[C@@H](C)C(=O)N1Cc2cc(OC)c(OC)cc2C[C@H]1C(=O)O	1.83%
OC[C@@H](O)[C@@H](O)[C@H](O)[C@H](O)CO	4.9%
COC(=O)c1ccc(O)cc1	24.8%
O=C(NCCCN1CCOCC1)c1ccc(Cl)cc1	3.16%
CO[C@@]1(NC(=O)C(C(=O)O)c2ccc(O)cc2)C(=O)N2C(C(=O)O)=C(CSc3nnnn3C)CO[C@@H]21 (stereo not given in full)	-2.81%
Cc1ccc(S(=O)(=O)NC(=O)NC2CCCCC2)cc1	19.1%
NS(=O)(=O)c1cc2c(cc1C(F)(F)F)NCNS2(=O)=O	-1.45%
COc1ccc(Cc2cnc(N)nc2N)cc1OC	-2.67%
CCN1CC(CCN2CCOCC2)C(c2ccccc2)(c2ccccc2)C1=O (stereo not given)	19.6%
C=CCSCC1Nc2cc(Cl)c(S(N)(=O)=O)cc2S(=O)(=O)N1 (stereo not given)	13.7%

Compound	activity change, negative = cytotoxicity
CN1CC(=O)NC1=N	-5.39%
C[C@@H]1O[C@@H](OC[C@H]2O[C@@H](Oc3c(-c4ccc(O)c(O)c4)oc4cc(O)cc(O)c4c3=O)[C@H](O)[C@@H](O)[C@@H]2O)[C@H](O)[C@H](O)[C@H]1O	16.4%
CCOc1ccc(C(=O)OCCN(CC)CC)cc1	-1.37%
CC(O)CCCCn1c(=O)c2c(ncn2C)n(C)c1=O (stereo not given)	2.56%
O=C(O)CNC(=O)c1ccccc1I	11%
O=C(/C=C/c1ccc(O)c(O)c1)O[C@@H]1C[C@@](OC(=O)/C=C/c2ccc(O)c(O)c2)(C(=O)O)C[C@@H](O)[C@@H]1O	10%
C=CCOc1ccccc1OCC(O)CNC(C)C (stereo not given)	-0.149%
Cc1ccc(S(=O)(=O)NC(=O)NC2CCCCCCC2)cc1	20.7%
NS(=O)(=O)c1cc(-c2nn[nH]n2)c(NCc2cccs2)cc1Cl	-1.79%
O=C(O)c1ccccc1OP(=O)(O)O	1.84%
CC(=O)OCC(COC(C)=O)OC(C)=O	7%
COc1ccccc1OC(=O)Oc1ccccc1OC	11.2%
CCCNC(C)(C)COC(=O)c1ccccc1	-10.2%
CC(=O)Nc1cccc(O)c1	2.59%
CC(C)C[C@@H](N)C(=O)O	10.9% [at 25.3 µM]
O=C(O)CCCCC1CCSS1 (stereo not given)	6.95%
CN1C[C@@H]2C[C@H]1CN2c1cc2c(cc1F)c(=O)c(C(=O)O)cn2C1CC1	0.355% [at 25.3 µM]
Cc1cc(NC(=O)C2=C(O)c3ccccc3S(=O)(=O)N2C)no1	1.91%
CC(C)=CCC[C@@](C)(O)[C@H]1CC=C(C)CC1	17.8%
Cc1ccc(C(C)C)c(O)c1	-1.34%
